# Substitutions are numbered along the chain they refer to.
# Assays:
# Test in all cases: PBM; 200 nM protein, PBS
# Settings in all cases: dsDNA, one strand shown
# SIX6 [1] = biological target: T1, SIX6 (Homo sapiens, UniProt O95475 114-200, L167I)
# T1 sequence: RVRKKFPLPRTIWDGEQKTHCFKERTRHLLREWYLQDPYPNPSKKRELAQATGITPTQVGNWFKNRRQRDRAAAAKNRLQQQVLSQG
# SIX6 [2] = biological target: T2, SIX6 (Homo sapiens, UniProt O95475 114-200, L143V)
# T2 sequence: T1 sequence with L30V, I54L
# SIX6 [3] = biological target: T3, SIX6 (Homo sapiens, UniProt O95475 114-200, H141N)
# T3 sequence: T1 sequence with H28N, I54L
# SIX6 [4] = biological target: T4, SIX6 (Homo sapiens, UniProt O95475 114-200, T165P)
# T4 sequence: T1 sequence with T52P, I54L
# SIX6 [5] = biological target: T5, SIX6 (Homo sapiens, UniProt O95475 114-200, L167M)
# T5 sequence: T1 sequence with I54M
# SIX6 [6] = biological target: T6, SIX6 (Homo sapiens, UniProt O95475 114-200, L143M)
# T6 sequence: T1 sequence with L30M, I54L
# SIX6 [7] = biological target: T7, SIX6 (Homo sapiens, UniProt O95475 114-200, L143I)
# T7 sequence: T1 sequence with L30I, I54L
# SIX6 [8] = biological target: T8, SIX6 (Homo sapiens, UniProt O95475 114-200, T165G)
# T8 sequence: T1 sequence with T52G, I54L
# SIX6 [9] = biological target: T9, SIX6 (Homo sapiens, UniProt O95475 114-200, T139Q)
# T9 sequence: T1 sequence with T26Q, I54L
# SIX6 [10] = biological target: T10, SIX6 (Homo sapiens, UniProt O95475 114-200, T165A)
# T10 sequence: T1 sequence with T52A, I54L
# SIX6 [11] = biological target: T11, SIX6 (Homo sapiens, UniProt O95475 114-200, L167V)
# T11 sequence: T1 sequence with I54V
# SIX6 [12] = biological target: T12, SIX6 (Homo sapiens, UniProt O95475 114-200)
# T12 sequence: T1 sequence with I54L
# SIX6 [13] = biological target: T13, SIX6 (Homo sapiens, UniProt O95475 114-200, T165I)
# T13 sequence: T1 sequence with T52I, I54L
Sequence,binding signal (SIX6 [1]),binding signal (SIX6 [2]),binding signal (SIX6 [3]),binding signal (SIX6 [4]),binding signal (SIX6 [5]),binding signal (SIX6 [6]),binding signal (SIX6 [7]),binding signal (SIX6 [8]),binding signal (SIX6 [9]),binding signal (SIX6 [10]),binding signal (SIX6 [11]),binding signal (SIX6 [12]),binding signal (SIX6 [13])
ATATCCTA,"10.8 upbm affinity estimate (log intensity, higher = more binding, comparable within an allelic series)","10.2 upbm affinity estimate (log intensity, higher = more binding, comparable within an allelic series)","10.8 upbm affinity estimate (log intensity, higher = more binding, comparable within an allelic series)","9.8 upbm affinity estimate (log intensity, higher = more binding, comparable within an allelic series)","10.6 upbm affinity estimate (log intensity, higher = more binding, comparable within an allelic series)","10.7 upbm affinity estimate (log intensity, higher = more binding, comparable within an allelic series)","10.2 upbm affinity estimate (log intensity, higher = more binding, comparable within an allelic series)","10.8 upbm affinity estimate (log intensity, higher = more binding, comparable within an allelic series)","10.9 upbm affinity estimate (log intensity, higher = more binding, comparable within an allelic series)","10.7 upbm affinity estimate (log intensity, higher = more binding, comparable within an allelic series)","10.6 upbm affinity estimate (log intensity, higher = more binding, comparable within an allelic series)","10.7 upbm affinity estimate (log intensity, higher = more binding, comparable within an allelic series)","10.7 upbm affinity estimate (log intensity, higher = more binding, comparable within an allelic series)"
CATGATAC,"11.2 upbm affinity estimate (log intensity, higher = more binding, comparable within an allelic series)","10.3 upbm affinity estimate (log intensity, higher = more binding, comparable within an allelic series)","11.2 upbm affinity estimate (log intensity, higher = more binding, comparable within an allelic series)","9.82 upbm affinity estimate (log intensity, higher = more binding, comparable within an allelic series)","10.7 upbm affinity estimate (log intensity, higher = more binding, comparable within an allelic series)","10.9 upbm affinity estimate (log intensity, higher = more binding, comparable within an allelic series)","10.4 upbm affinity estimate (log intensity, higher = more binding, comparable within an allelic series)","11.3 upbm affinity estimate (log intensity, higher = more binding, comparable within an allelic series)","11.2 upbm affinity estimate (log intensity, higher = more binding, comparable within an allelic series)","11.1 upbm affinity estimate (log intensity, higher = more binding, comparable within an allelic series)","11 upbm affinity estimate (log intensity, higher = more binding, comparable within an allelic series)","11 upbm affinity estimate (log intensity, higher = more binding, comparable within an allelic series)","10.9 upbm affinity estimate (log intensity, higher = more binding, comparable within an allelic series)"
GTATATCA,"11.2 upbm affinity estimate (log intensity, higher = more binding, comparable within an allelic series)","10.5 upbm affinity estimate (log intensity, higher = more binding, comparable within an allelic series)","11.3 upbm affinity estimate (log intensity, higher = more binding, comparable within an allelic series)","9.99 upbm affinity estimate (log intensity, higher = more binding, comparable within an allelic series)","10.9 upbm affinity estimate (log intensity, higher = more binding, comparable within an allelic series)","11.1 upbm affinity estimate (log intensity, higher = more binding, comparable within an allelic series)","10.5 upbm affinity estimate (log intensity, higher = more binding, comparable within an allelic series)","11.2 upbm affinity estimate (log intensity, higher = more binding, comparable within an allelic series)","11.2 upbm affinity estimate (log intensity, higher = more binding, comparable within an allelic series)","11.2 upbm affinity estimate (log intensity, higher = more binding, comparable within an allelic series)","11 upbm affinity estimate (log intensity, higher = more binding, comparable within an allelic series)","11.1 upbm affinity estimate (log intensity, higher = more binding, comparable within an allelic series)","11.2 upbm affinity estimate (log intensity, higher = more binding, comparable within an allelic series)"
GATACCCC,"11.5 upbm affinity estimate (log intensity, higher = more binding, comparable within an allelic series)","10.4 upbm affinity estimate (log intensity, higher = more binding, comparable within an allelic series)","11.5 upbm affinity estimate (log intensity, higher = more binding, comparable within an allelic series)","9.41 upbm affinity estimate (log intensity, higher = more binding, comparable within an allelic series)","11 upbm affinity estimate (log intensity, higher = more binding, comparable within an allelic series)","11.2 upbm affinity estimate (log intensity, higher = more binding, comparable within an allelic series)","10.5 upbm affinity estimate (log intensity, higher = more binding, comparable within an allelic series)","11.6 upbm affinity estimate (log intensity, higher = more binding, comparable within an allelic series)","11.4 upbm affinity estimate (log intensity, higher = more binding, comparable within an allelic series)","11.3 upbm affinity estimate (log intensity, higher = more binding, comparable within an allelic series)","11.2 upbm affinity estimate (log intensity, higher = more binding, comparable within an allelic series)","11.3 upbm affinity estimate (log intensity, higher = more binding, comparable within an allelic series)","11.2 upbm affinity estimate (log intensity, higher = more binding, comparable within an allelic series)"
TGATATCA,"11.6 upbm affinity estimate (log intensity, higher = more binding, comparable within an allelic series)","10.5 upbm affinity estimate (log intensity, higher = more binding, comparable within an allelic series)","11.6 upbm affinity estimate (log intensity, higher = more binding, comparable within an allelic series)","9.86 upbm affinity estimate (log intensity, higher = more binding, comparable within an allelic series)","11 upbm affinity estimate (log intensity, higher = more binding, comparable within an allelic series)","11.4 upbm affinity estimate (log intensity, higher = more binding, comparable within an allelic series)","10.5 upbm affinity estimate (log intensity, higher = more binding, comparable within an allelic series)","11.6 upbm affinity estimate (log intensity, higher = more binding, comparable within an allelic series)","11.6 upbm affinity estimate (log intensity, higher = more binding, comparable within an allelic series)","11.6 upbm affinity estimate (log intensity, higher = more binding, comparable within an allelic series)","11.6 upbm affinity estimate (log intensity, higher = more binding, comparable within an allelic series)","11.3 upbm affinity estimate (log intensity, higher = more binding, comparable within an allelic series)","11.4 upbm affinity estimate (log intensity, higher = more binding, comparable within an allelic series)"
CGCAAGCG,"8.99 upbm affinity estimate (log intensity, higher = more binding, comparable within an allelic series)","9.04 upbm affinity estimate (log intensity, higher = more binding, comparable within an allelic series)","8.99 upbm affinity estimate (log intensity, higher = more binding, comparable within an allelic series)","9.04 upbm affinity estimate (log intensity, higher = more binding, comparable within an allelic series)","9.02 upbm affinity estimate (log intensity, higher = more binding, comparable within an allelic series)","9.01 upbm affinity estimate (log intensity, higher = more binding, comparable within an allelic series)","9.04 upbm affinity estimate (log intensity, higher = more binding, comparable within an allelic series)","8.96 upbm affinity estimate (log intensity, higher = more binding, comparable within an allelic series)","9.04 upbm affinity estimate (log intensity, higher = more binding, comparable within an allelic series)","8.95 upbm affinity estimate (log intensity, higher = more binding, comparable within an allelic series)","8.92 upbm affinity estimate (log intensity, higher = more binding, comparable within an allelic series)","9.01 upbm affinity estimate (log intensity, higher = more binding, comparable within an allelic series)","8.97 upbm affinity estimate (log intensity, higher = more binding, comparable within an allelic series)"

# — article PMC11006913
